AmpC inh detg: AmpC beta-lactamase inhibition with detergent present. Potency, µM (titrated, usually from 114 µM), inactives show at the highest dose activity change, negative = inhibition, actives largely listed as inhibitors. AmpC hydrolysis of nitrocefin, absorbance 480 nm, 0.01% Triton. P00811. actives 0.041% (n = 370,000);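 further: potency means the concentration at half of the fitted maximal effect; 0% = no-compound wells and -100% = no-enzyme wells; nearly all actives have a fitted effect of over 25% in size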
Target sequence (P00811 whole entry, looked up): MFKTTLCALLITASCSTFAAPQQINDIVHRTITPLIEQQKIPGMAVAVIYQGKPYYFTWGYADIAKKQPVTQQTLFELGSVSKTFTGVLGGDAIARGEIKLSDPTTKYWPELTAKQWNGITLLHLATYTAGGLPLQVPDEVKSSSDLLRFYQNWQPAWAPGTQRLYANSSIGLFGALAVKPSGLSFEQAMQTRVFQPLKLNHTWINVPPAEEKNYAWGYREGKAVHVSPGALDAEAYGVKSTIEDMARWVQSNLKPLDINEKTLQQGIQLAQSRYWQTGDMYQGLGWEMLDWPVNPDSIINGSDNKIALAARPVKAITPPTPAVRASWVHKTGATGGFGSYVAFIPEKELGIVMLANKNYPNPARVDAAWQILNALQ
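20 mM phosphate pH 7.0 + 0.01% (detergent screen) or 0.0001% Triton X-100; 5.3 nM AmpC reagent; cpd preinc 15 min RT; nitrocefin (800 uM stock) to start; A480 q20 s × 4 min; Activity was normalised to no-enzyme and no-compound control wells.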
SARS PLP yeast: SARS-CoV PLP inhibition in yeast; S. cerevisiae expressing SARS-CoV PLpro, growth rescue; actives 0.19% (n = 330,000); Potency, µM (top dose mostly 32.9 µM), for inactives: top-dose activity, positive = growth rescue, most hits filed as activators; calls by dose curve; further: potency means the concentration at half of the fitted maximal effect; 0% is about no effect; nearly all actives have a fitted effect of over 55% in size
AMA1-RON2 inh: inhibitors of Plasmodium falciparum AMA1-RON2 interaction | AlphaScreen AMA1-biotinylated RON2 peptide binding | Potency, µM (top dose mostly 58.2 µM), without a hit: at the highest dose activity change, negative = inhibition, most hits filed as inhibitors | actives 0.2% (n = 360,000) | AID 720542;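 further: potency means the concentration at half of the fitted maximal effect; 0% = vehicle wells and -100% = peptide control; nearly all actives have a fitted effect of over 45% in size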
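AMA1 (3D7) with his tag at 25 nM final met compounds first, then biotinylated RON2 peptide at 25 nM; detection used donor plus acceptor beads, 10 µg/mL apiece, read by AlphaScreen after 30 min at room temperature.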
CHX counter: affects cycloheximide protein synthesis inhibition readout, counter-screen | cell reporter, cycloheximide protein synthesis inhibition counterscreen | actives 12% (n = 300,000) | AID 2314 | max response, %; in the data active means max response mostly above about 13%, no sharp cut-off; inactive means mostly below about 14%; further: read at 38.3 µM for the half of the compounds with a filed dose; 0% is about no effect
AmpC no deterg: inhibitors of E. coli AmpC beta-lactamase without detergent; P00811; AmpC nitrocefin hydrolysis, absorbance 480 nm, 0.0001% Triton; Potency, µM (doses to about 57.1 µM), for inactives: at the top dose activity change, negative = inhibition, actives largely listed as inhibitors; actives 0.52% (n = 330,000);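 further: potency means the concentration at half of the fitted maximal effect; plate controls were no compound for no effect and no enzyme for full effect; nearly all actives have a fitted effect of over 20% in size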
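20 mM phosphate pH 7.0 + 0.01% (detergent screen) or 0.0001% Triton X-100; 5.3 nM AmpC reagent; cpd preinc 15 min RT; nitrocefin (800 uM stock) to start; A480 q20 s × 4 min; Activity was normalised to no-enzyme and no-compound control wells.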
Shiga inhibitor: blocks Shiga toxin action in Vero cells; Vero cells, Shiga toxin protein synthesis inhibition reporter; inhibition, % at 38.7 µM; actives 9.2% (n = 290,000); AID 2315; in the data active means inhibition mostly above about 28%, no sharp cut-off; inactive means mostly below about 43%; further: 0% is about no effect
Active calls of the source: *; ? = inconclusive; nt = not tested or not shown. Many of the other results were omitted from the sample, so hits are more common in it than they were. Unless noted, the call rests on the fitted dose curve; in most records, active means well fitted curve in the direction sought with a large enough effect; inconclusive means small, poorly fitted or top-dose-only effect, or another doubt; inactive means no such curve, though single readings can be large; an effect the other way counts as inactive or inconclusive.

SMILES | AmpC inh detg | SARS PLP yeast | AMA1-RON2 inh | CHX counter | AmpC no deterg | Shiga inhibitor
CSc1ccc(CNCC2CCCO2)cc1 (configuration not stated) | -10.4% | 3.8% | -9.9% | -3.3 | -8.5% | nt
Cc1cc(N2C(=O)NC(=O)CC2C)c(C)cc1C(C)C (configuration not stated) | ? | 7.1% | 0.5% | -4.3 | -4.6% | -3.3
O=C(O)c1ccc(NC(=O)c2cc(S(=O)(=O)N3CCCCC3)c(Cl)cc2Cl)cc1 | 0.6% | nt | nt | nt | nt | nt
O=[N+]([O-])c1cccc(-c2ccc(SCc3cccnc3)nn2)c1 | ? | -10.3% | 0.4% | 44.1* | -10.0% | 52.2
COCc1cccc(-c2csc(C(O)c3ccc(OC)cc3)n2)c1 (configuration not stated) | nt | nt | 0.0% | nt | nt | nt
CC(C)c1ccccc1NC(=O)Cn1c(-c2ccccc2Cl)nc2ccccc21 | 4.6% | 7.2% | -23.4% | 3.2 | 29.7% | 9.6
Cc1cccc(C)c1NC(=S)/N=C/N(C)C | -0.1% | -0.6% | 1.5% | -2.1 | -7.3% | 26.4
O=[N+]([O-])c1cccnc1Sc1n[nH]c(-c2ccc(Cl)cc2)n1 | -5.3% | 0.2% | 0.0% | 36.9* | -25.1% | 55.4*
Cc1cccc(C)c1NC(=O)COC(=O)c1c2c(nc3ccccc13)/C(=C\c1ccc3c(c1)OCO3)CCC2 | 3.1% | -4.0% | 4.4% | 18.2* | 28.2µM* | 44.4*
CCOc1cc(/C=C2\CCC/C(=C\c3cc(Cl)c(O)c(OCC)c3)C2=O)cc(Cl)c1O | ? | -17.0% | -2.2% | 22.7* | -23.5% | 59.9
CCc1ccccc1NC(=O)Nc1cccn(Cc2ccc(F)cc2)c1=O | 7.3% | 1.7% | -2.5% | -1.5 | -24.1% | -4.6
CCC(C)NC(=O)c1cccc(OCc2c(C)noc2C)c1 (configuration not stated) | -3.7% | 1.0% | 32.0% | 1.1 | -12.6% | 1.1
O=C(C1CCCCC1)N(CCN1CCCC1)c1nc2ccccc2s1 | -7.2% | 4.4% | 6.4% | 31.5* | -16.3% | 40.2
O=C(CSc1nccn1-c1ncc(C(F)(F)F)cc1Cl)c1ccc(Br)cc1 | ? | -3.2% | 1.4% | 30.6* | -20.7% | 102.3
CCN(CC)C(=O)c1cccc2nc3ccccc3nc12 | 2.2% | -1.1% | -9.8% | -2.0 | 2.2% | 3.6
O=C(O)c1ccc(CSc2nnc(-c3cccnc3)n2-c2ccc(Br)cc2)cc1 | 4.4% | 0.5% | -9.3% | -1.4 | -18.6% | -7.8
N/C(=N\OC(=O)c1ccc(=O)n(Cc2ccccc2)c1)c1ccccn1 | 1.9% | -1.8% | 51.1% | 30.3* | -12.0% | 63.5*
O=C(NC1CCSc2ccccc21)c1cccc(OC(F)F)c1 (configuration not stated) | -1.4% | -32.3% | -2.9% | 13.6 | -21.8% | 21.8
COc1ccc(C(c2c(O)ccc3ccccc23)N2CCOCC2)c(OC)c1 (configuration not stated) | -17.7% | -15.5% | ? | 34.1 | -6.1% | 65.0*
Cc1ccc(-c2cc(-c3ccccc3[N+](=O)[O-])[nH]n2)c(O)c1 | -9.1% | -16.3% | 41.6% | 31.0* | -30.1% | 75.4*
O=C(COc1ccccc1Cl)c1ccc[nH]1 | 0.7% | -2.9% | -11.5% | 30.4* | -32.4% | 57.1
N#C/C(=N\Nc1cccc(C(F)(F)F)c1)C(=O)c1ccsc1 | 1.4% | -6.2% | -15.4% | 67.6* | -36.0% | 93.7*
Clc1ccc(/C=N/Nc2nn[nH]n2)cc1 | ? | -3.7% | 1.9% | -2.9 | -14.2% | -2.9
CC(/C=C/c1ccc2c(c1)OCO2)=N/NC(=O)c1ccncc1 | -4.4% | -0.1% | 110.2% | -0.3 | -12.8% | 11.7
O=C(Nc1cccc2ccccc12)ON=C1CCCCC1 | nt | nt | -7.7% | nt | nt | nt
SMILES | AmpC inh detg | SARS PLP yeast | AMA1-RON2 inh | CHX counter | AmpC no deterg | Shiga inhibitor
COc1cccc(CN2CCN(C3CCOCC3)CC2CCO)c1 (configuration not stated) | 1.8% | -0.4% | -12.5% | 1.0 | -5.3% | -5.3
N#CCSc1ccc2nc(-c3ccccc3)cn2n1 | -10.0% | -23.2% | 12.0% | 27.6 | -14.3% | 105.2*
O=S(=O)(c1ccccc1)c1nc(-c2ccco2)oc1Nc1ccccc1 | -2.4% | 6.3% | -17.0% | 24.9* | -87.2% | 90.2*
COc1ccc(/C=C2\SC(=O)N(CCNC(=O)C3CCN(S(=O)(=O)c4cccs4)CC3)C2=O)cc1 | -18.1% | 3.7% | 0.3% | 35.2* | -5.2% | 43.8*
CS(=O)(=O)N1CCC(N2CCN(Cc3ccc(F)cc3)C(=O)C2=O)CC1 | -3.7% | nt | nt | nt | nt | nt
O=C(NNc1ccccc1)Nc1ccccc1F | -3.5% | -4.3% | -25.7% | 20.4* | -10.3% | 87.1*
O=C(O)Cc1sc(NC2CCCCC2)nc1-c1ccc(Cl)cc1 | -6.3% | 6.9% | -1.8% | 53.8* | -34.0% | 41.8*
Cc1nc(NC(=O)CN2CCOCC2)sc1-c1ccccc1 | -12.1% | -6.4% | 2.6% | 26.4* | 37.0% | 76.5
CCCC(=O)Nc1ccc(NC(=O)c2ccccc2)nc1 | ? | 1.0% | -5.5% | 20.8* | -1.4% | 39.6*
Cc1ccc(-c2csc(NC(=O)CN3CCOCC3)n2)cc1C | -7.3% | 0.6% | -4.4% | 21.4* | 103.2% | 24.3
C[C@H](CO)NC(=O)[C@H](C)[C@H]1C[C@]1(C)[C@H](NC(=O)OCc1ccccc1)c1ccccc1 | 0.4% | 18.0% | -1.3% | -3.0 | 119.5% | -14.7
Cc1ccc(CCN2CC(C(=O)NC3CCCCC3)CC2=O)cc1 (configuration not stated) | 0.6% | 0.4% | -11.7% | 29.9* | 22.1% | 3.5
COc1ccc(O)c(/C=N/NC(=S)Nc2cccc(S(=O)(=O)N(C)C)c2)c1 | ? | ? | -36.0% | 18.0* | -40.1% | 13.2
CCOC(=O)c1ccc(NC(=S)Nc2cccc(C)n2)cc1 | -8.9% | 23.4% | 14.1% | 0.8 | -13.7% | -7.6
O=C(O)c1ccccc1C=NNc1ccc([N+](=O)[O-])cn1 | nt | nt | 30.7% | nt | nt | nt
Cc1ccc(O)c(C(=O)c2cnn(C(=O)c3cccc(S(=O)(=O)N(C)C)c3)c2)c1 | ? | 2.6% | 125.2% | nt | -22.9% | nt
CN1CCN(C=NC2=NN(c3cccc(C(F)(F)F)c3)CC2)CC1 | -4.1% | -17.3% | -20.4% | 20.7* | 15.9% | 19.9
Cc1ccc2nc(N(Cc3cccnc3)C(=O)C3CCCCC3)sc2c1 | -1.0% | nt | nt | nt | nt | nt
COc1ccc(C(=O)Nc2ccc(N3CCN(C)CC3)cc2)cc1OC | -12.4% | 4.5% | 32.2% | 30.0* | -20.1% | 47.7*

Screening results: PubChem BioAssay, National Center for Advancing Translational Sciences (NCATS)
